In the library only some 5.5% were active in any assay of this set; here they are far more common.
MBNL1-CUG inh: inhibitors of human MBNL1 binding to CUG repeat RNA; Q9NR56; TR-FRET MBNL1-His/biotin-(CUG)12 binding, 665/545 ratio; Potency, µM (titrated, usually from 57.5 µM), actives largely listed as inhibitors; hit rate 0.036% among 280,000; AID 2675; active means well fitted inhibition curve with a large enough effect in the signal ratio, with a control signal flat, not every such curve was filed as active; inconclusive means small, poorly fitted or top-dose-only effect, or effect the other way, or a change in a side signal; inactive means no such curve, though single readings can be large or run the other way; the % refers to the signal ratio
Target sequence (Q9NR56 whole entry, looked up): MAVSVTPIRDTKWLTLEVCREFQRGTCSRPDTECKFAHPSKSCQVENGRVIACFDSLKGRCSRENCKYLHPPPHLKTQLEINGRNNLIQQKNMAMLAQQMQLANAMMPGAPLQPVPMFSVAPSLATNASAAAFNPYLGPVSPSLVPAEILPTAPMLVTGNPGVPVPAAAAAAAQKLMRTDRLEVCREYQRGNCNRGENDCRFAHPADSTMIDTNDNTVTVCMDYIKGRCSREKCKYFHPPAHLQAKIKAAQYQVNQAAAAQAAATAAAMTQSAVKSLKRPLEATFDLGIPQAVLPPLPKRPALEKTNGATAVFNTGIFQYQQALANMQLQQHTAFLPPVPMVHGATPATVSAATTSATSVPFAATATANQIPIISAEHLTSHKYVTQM
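Inhibition of protein-RNA binding appears as loss of TR-FRET between terbium anti-His antibody on MBNL1-His and streptavidin-XL665 on biotin-(CUG)12. Activity is normalized to buffer-only and uninhibited-complex controls.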
RORg inh: blocks mouse ROR gamma transcriptional activity. P51450. Drosophila S2 Gal4-RORgamma UAS-luciferase reporter, 20 h. Potency, µM (top dose mostly 53.6 µM), hits mostly inhibitors. hit rate 5.4% among 310,000; further: nearly all actives have a fitted effect of over 60% in size
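Luminescence from a UAS-regulated Photinus luciferase reporter in stably transfected Drosophila Schneider cells is measured; decreased signal marks ROR gamma inhibition. Fusion expression is induced by 700 uM copper sulfate for 20 hr.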
CtBP-E1A blk: blocks the CtBP interaction with E1A | hit rate 0.49% among 340,000 | activity change, % (test concentration not listed) | AlphaScreen GST-E1A/His-CtBP binding, 1536-well; stronger effect = lower value; in the data active means activity change below about -65%; inconclusive means mostly about -30% to -63%
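In 5 uL wells, 23 nL compound meets equimolar GST-E1A and His-CtBP (5X stock 125 nM each) for 2 h, 37 °C. Beads (5X, 50 ug/mL) then 1 h, 37 °C, dark.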
Six1-Eya2 inh: Six1/Eya2 interaction inhibition; hit rate 0.56% among 360,000; Q15475+O00167; AlphaScreen GST-Six1/His-Eya2 binding, biochemical; stronger effect = lower value; activity change, % (test concentration not listed); in the data active means activity change below about -65%; inconclusive means mostly about -30% to -63%
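AlphaScreen with GST-Six1 and His-Eya2 (5X mix: 250 nM and 500 nM), glutathione donor and nickel acceptor beads; buffer 50 mM Tris pH 8.0, 300 mM NaCl, 1 mM TCEP; 1 h at 37 C in the dark.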
CBFb-RUNX1 inh: inhibitors of human CBF-beta and RUNX1 interaction; Q01196+Q13951; AlphaScreen CBFb-His/RUNX1-biotin binding, biochemical; Potency, µM (titrated, usually from 59.8 µM), hits mostly inhibitors; 230,000 tested, under 10 active
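His-tagged CBF-beta and biotinylated RUNX1 (30 nM each) were premixed 20 min at room temperature, exposed to compound for 15 min, then given nickel-chelate and streptavidin AlphaScreen beads (50 ng each). After 90 min, AlphaScreen signal was read.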
Gal4-VP16 FLuc: counter-screen for ROR gamma inhibitors: Gal4-VP16 reporter; Drosophila S2 Gal4-VP16 UAS-luciferase, luminescence, 20 h; AID 2546; hit rate 3.5% among 310,000; Potency, µM (series often up to 53.6 µM), actives largely listed as inhibitors;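 further: Gal4-VP16 expression switched on by copper sulfate through the metallothionein promoter; nearly all actives have a fitted effect of over 50% in size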
Hits are given with their value; – = inactive; ? = inconclusive; · = not tested or not shown; [ ] = dose if it differs, or a comment. Unless noted, the call rests on the fitted dose curve; in most records, active means well fitted curve in the direction sought with a large enough effect; inconclusive means small, poorly fitted or top-dose-only effect, or another doubt; inactive means no such curve, though single readings can be large; an effect the other way counts as inactive or inconclusive.

SMILES | MBNL1-CUG inh | RORg inh | CtBP-E1A blk | Six1-Eya2 inh | CBFb-RUNX1 inh | Gal4-VP16 FLuc
CCc1ccc(N(CC(=O)NCC2CCCO2)C(=O)CCC(=O)Nc2nccs2)cc1 (centres undefined) | – | – | – | – | · | –
O=C1C=C(N(CCO)Cc2ccccc2)c2ccccc2C1=O | ? | 7.08µM | ? | – | – | ?
CN(C)c1ccc(Nc2nc(N)c3ccccc3n2)cc1 | – | ? | ? | ? | · | 3.55µM
Fc1ccc(NC(=S)Nc2nccs2)cc1 | · | 0.316µM | – | – | – | 1µM
Cc1ccc(S(=O)(=O)N(C)c2ccc3c(c2)C(=O)c2ccccc2-3)cc1 | · | · | – | – | · | ·
Cc1ccc(S(=O)(=O)N(C)CC(=O)NCCCn2nc(C)cc2C)cc1 | · | · | – | – | · | ·
O=C(c1ccccc1)c1nn(-c2ccccc2)c(=O)cc1C(F)(F)F | ? | – | -75 | ? | – | –
Cc1cccc(NC(=O)c2cc3ccccc3oc2=O)c1 | – | 2.8µM | · | – | · | ?
O=C(N/N=C/c1ccc(Sc2ccccn2)o1)c1cc2ccccc2cc1O | – | 16µM | – | – | – | –[0.365 µM]
Cc1nc2ccccn2c1C(=O)N/N=C/c1ccccc1 | – | – | – | – | · | –
CC(=O)OC[C@@H]1CN(Cc2ccccc2)C[C@H](n2cnc3c(NCc4ccc(F)cc4)ncnc32)O1 | · | · | – | – | · | ·
Cc1ccc(N(C(=O)Cc2cccs2)C(C(=O)NC2CCCCC2)c2ccccn2)cc1C (centres undefined) | – | – | – | – | – | –
COc1ccc2c(C(=O)CCl)c[nH]c2c1 | – | ? | – | – | – | 18µM
O=C(NC1CCCCC1)c1ccc(-c2ccccc2F)o1 | · | · | – | – | · | ·
O=C(NCCCNc1ccnc2cc(Cl)ccc12)c1ccccc1F | – | – | · | – | · | –
COc1ccc(-c2nnc(SCC(=O)NCC3CCCO3)o2)cc1 (centres undefined) | – | 13µM | – | – | · | ?
COC(=O)c1ccc(N2CCc3ccccc32)c([N+](=O)[O-])c1 | ? | – | – | -70 | · | –
COc1cc(C)ccc1S(=O)(=O)NC1CC(C)(C)NC(C)(C)C1 | – | – | – | – | · | –
S=C(NN=C(C1CC1)C1CC1)Nc1ccccc1 | – | 11µM | – | – | – | 18µM
CCOc1ccc(Cn2c3ccc(OC)cc3c3nc4ccccc4nc32)cc1OC | – | 13µM | – | – | – | ?
Cc1ccc(/C=N/n2c(COc3ccccc3)n[nH]c2=S)cc1 | – | 3.16µM | – | – | · | ?
Cc1ccc(NS(=O)(=O)c2ccc(C(=O)N3CCN(c4ncccn4)CC3)cc2)cc1 | – | – | · | – | – | 1.3µM
COc1cccc(NC(=S)NCc2ccc(F)cc2)c1 | – | ? | – | – | · | 7.08µM
Cc1ccc(OCc2n[nH]c(=S)n2-c2ccc(Br)cc2)cc1 | ? | 2.2µM | · | – | · | 5.6µM
O=C(NNC(=S)NC(=O)c1ccccc1[N+](=O)[O-])c1ccc(Cl)cc1Cl | – | 5.62µM | – | – | – | –
SMILES | MBNL1-CUG inh | RORg inh | CtBP-E1A blk | Six1-Eya2 inh | CBFb-RUNX1 inh | Gal4-VP16 FLuc
COC(=O)N[C@H](C[N+](=O)[O-])C(C)(C)C | · | – | · | · | – | –
CC(=O)OC(C)C | · | – | · | · | – | –
CC(C)c1ccccc1NC(=S)NC1CCN(Cc2ccccc2)CC1 | – | 14µM | – | – | – | 16µM
Cc1ccccc1NC(=S)c1ccc2ccccc2n1 | – | ? | · | – | · | 6.3µM
COc1ccc(-c2cnnc(N/N=C/c3c(C)nn(-c4ccccc4)c3Cl)n2)cc1 | – | – | – | – | ? | –
COc1ccc(OCCCC(=O)OCC(=O)Nc2nnc(-c3ccccc3)o2)cc1 | · | · | – | – | · | ·
COCC(=O)N(Cc1nc2sc(C)c(C)c2c(=O)[nH]1)C1CCCCC1 | – | – | – | – | – | –
C[C@H](CO)N1C[C@H](C)[C@H](CN(C)C(=O)c2ccc3ccn(C)c3c2)OCc2cnnn2CCCC1=O | · | · | – | – | · | ·
Cc1ccc(-c2nc(CS(=O)CC(=O)NCc3ccc(Cl)cc3)c(C)o2)cc1 (centres undefined) | – | 13µM | – | – | – | –
CC(C)C[C@H](NC(=O)c1[nH]cnc1C(=O)Nc1ccccc1)C(=O)OC(C)(C)C | – | 5µM | · | – | – | 8.9µM
O=C(N/N=C\C=C\c1ccco1)c1cncc(Br)c1 | ? | 2.2µM | – | – | – | ?
O=C(Nc1ccc2ccccc2c1)c1ccc2[nH]c(=O)c(=O)[nH]c2c1 | – | – | -85 | ? | · | –
COc1ccc(OCC(=O)NNC(=S)NC(=O)c2ccc([N+](=O)[O-])cc2)cc1 | ? | 5.62µM | – | – | · | 5.62µM
c1ccc(-c2ccc(-c3nc(-c4ccccn4)no3)cc2)cc1 | – | 2.51µM | – | – | – | 1.41µM
CC(Sc1nc2ccccc2s1)C(=O)Nc1nnc(C(C)C)s1 (centres undefined) | – | 2.8µM | – | – | – | ?
CCc1ccc(CNC(=O)C2CCN(S(=O)(=O)N3CCC(C)CC3)CC2)cc1 | – | – | · | – | · | –
COc1ccc([N+](=O)[O-])c(S(=O)(=O)c2ccc(Cl)cc2)n1 | ? | ? | – | – | – | ?
CC1=NN(C(N)=S)C(=O)C1N=Nc1ccc([N+](=O)[O-])cc1 (centres undefined) | ? | 0.159µM | ? | – | · | 1.26µM
Oc1ccc(O)c(C=NNC(=S)NC2CC3CC2C2C=CCC32)c1 (centres undefined) | · | · | – | ? | · | ·
COc1ccccc1Nc1n[nH]c(=S)s1 | · | 10µM | – | – | – | –
COc1cc(OC)cc(-c2n[nH]c(=S)n2-c2ccc3c(c2)OCO3)c1 | · | 5.6µM | – | – | – | ?
O=C(O)c1ccc(/C=N/NC(=S)NC2CCCCC2)cc1 | – | – | – | – | – | –
COc1ccc(C(N)=S)cc1 | – | 12.6µM | – | – | – | ?
COc1cc(C(=O)N/N=C(\C)Cc2ccccc2)cc(OC)c1OC | – | ? | – | – | – | –
Cn1c(SCC(=O)NC2CCCC2)nnc1-c1ccco1 | – | ? | – | – | · | –
SMILES | MBNL1-CUG inh | RORg inh | CtBP-E1A blk | Six1-Eya2 inh | CBFb-RUNX1 inh | Gal4-VP16 FLuc
Cc1ccc(-n2c(-c3ccccc3)n[nH]c2=S)cc1 | ? | 3.2µM | – | – | – | 5.6µM
Cc1ccc(NC(=O)C(=S)NCc2ccco2)cc1 | – | – | – | – | – | –
CCC(C)NC(=S)N1CCN(C(c2ccccc2)c2ccccc2)CC1 (centres undefined) | – | 11.2µM | – | – | – | ?
O=C(NCCc1ccc(Cl)cc1)c1cccc(S(=O)(=O)N2CCCC2)c1 | · | · | – | – | · | ·
CCCCN1C(=O)C(=O)N(CC(=O)Nc2ccccc2C(C)=O)C1=O | · | · | – | – | · | ·
CC(C)(C)c1cc(CCC(=O)NNC(=S)NC(=O)c2ccccc2)cc(C(C)(C)C)c1O | – | 11µM | – | – | – | 13µM
CC1=NN(C(N)=S)C(=O)C1N=Nc1cccc(C)c1 (centres undefined) | ? | – | – | – | – | –

Bioassay records: PubChem BioAssay, National Center for Advancing Translational Sciences (NCATS)
